Experimental findings from PubChem BioAssay (EPA / NIEHS) are described below.

Assay [1] in a line: ATG_NFI_CIS: Attagene CIS-FACTORIAL HepG2 Assay for human Nuclear Factor I (NFI) (AID 2282989). The settings on record: HepG2 cis-regulatory reporter, NFI response element transcription; actives raise or lower the signal. In outline: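 After transient transfection of HepG2 with cis-promoter reporter constructs and 24 h dosing, RNA is reverse-transcribed, amplified, 6-FAM end-labelled and HpaI-digested before capillary analysis. Bidirectional curve fitting against DMSO.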

Assay [2] deals with Myc proto-oncogene protein (Homo sapiens) (UniProt P01106). Briefly: ATG_Myc_CIS: Attagene CIS-FACTORIAL HepG2 Assay for human Myelocytomatosis (Myc) Proto-Oncogene Transcription Factor (AID 2282990). The following applies: HepG2, Attagene cis-reporter transcription factor activity; actives raise or lower the signal. The procedure, abridged: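 Fluorescence intensity of reporter-specific cDNA fragments, separated by capillary electrophoresis, gives the signal. Transfected HepG2 cells carrying cis-promoter reporter constructs are incubated with compound for 24 h; DMSO serves as baseline.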
Sequence of Myc proto-oncogene protein (Homo sapiens) (P01106 whole entry, looked up, the tested form may be a part): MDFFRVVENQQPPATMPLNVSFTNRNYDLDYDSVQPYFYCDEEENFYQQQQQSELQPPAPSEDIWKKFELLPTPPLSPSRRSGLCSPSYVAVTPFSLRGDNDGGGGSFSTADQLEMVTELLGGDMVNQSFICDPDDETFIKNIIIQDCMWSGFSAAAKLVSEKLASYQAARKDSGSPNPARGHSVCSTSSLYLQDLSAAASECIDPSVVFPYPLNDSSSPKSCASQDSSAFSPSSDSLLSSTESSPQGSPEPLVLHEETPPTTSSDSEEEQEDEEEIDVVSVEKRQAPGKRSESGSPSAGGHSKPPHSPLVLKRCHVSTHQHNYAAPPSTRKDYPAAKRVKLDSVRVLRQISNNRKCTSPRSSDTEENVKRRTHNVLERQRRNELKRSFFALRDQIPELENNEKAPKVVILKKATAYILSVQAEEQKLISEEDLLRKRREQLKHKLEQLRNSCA

Assay [3] in a line: ATG_NF_kB_CIS: Attagene CIS-FACTORIAL HepG2 Assay for human Nuclear Factor Kappa B (NF-kB) (AID 2282991). The settings on record: HepG2 Attagene cis-factorial NF-kB reporter mRNA; actives raise or lower the signal. In outline: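 After 24 h compound incubation, transfected HepG2 cells yield total RNA; reporter cDNA is PCR-amplified, end-labelled with 6-FAM, HpaI-digested and analysed on a genetic analyser. Endogenous factor activity, DMSO-referenced bidirectional fit.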

Assay [4] can be described thus: ATG_NRF2_ARE_CIS: Attagene CIS-FACTORIAL HepG2 Assay for human Nuclear Factor Erythroid 2 Related Factor 2 (NFR2) response to Antioxidant Response Elements (ARE) (AID 2282992). The following applies: HepG2 Attagene ARE/NRF2 reporter, transcription factor activity; actives raise or lower the signal. The procedure, abridged: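 Cis-factorial assay: transfected HepG2 reporter library, 24 h dosing, mRNA readout via RT-PCR/CE; DMSO-referenced bidirectional analysis.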

A short description of assay [5]: ATG_Oct_MLP_CIS: Attagene CIS-FACTORIAL HepG2 Assay for human Octamer-Binding Transcription Factor (Oct) (AID 2282993). The settings on record: HepG2 Attagene cis-factorial Oct reporter, mRNA; actives raise or lower the signal. The procedure, abridged: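 Cells of the HepG2 line express promoter-controlled reporter sequences whose mRNA levels, after 24 h treatment, are measured by RT-PCR and capillary electrophoresis. Increases and decreases are scored relative to DMSO.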

Assay [6] concerns the target Cellular tumor antigen p53 (Homo sapiens) (UniProt P04637). Description: ATG_p53_CIS: Attagene CIS-FACTORIAL HepG2 Assay for human p53 Transcription Factor (AID 2282994). The settings on record: HepG2 p53 cis-element reporter, Attagene mRNA; actives raise or lower the signal. In outline:
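Using HepG2 hepatoma cells carrying cis-acting multiplexed reporters, mRNA induction is detected after a 24 h exposure. Gain- and loss-of-signal responses are fitted relative to DMSO-treated cells.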

Assay [7] has as its target human Peroxisome Proliferator-activated Receptor alpha (PPARa), PPARA (gene 5465) (UniProt Q07869). Briefly: ATG_PPARa_TRANS: Attagene TRANS-FACTORIAL HepG2 Assay for human Peroxisome Proliferator-activated Receptor alpha (PPARa) (AID 2283001; active = hit-call score of the fitted dose curve at least 0.9, where 1 is the maximum). In outline:
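Measures transcriptional activity of an exogenous chimeric PPARa-Gal4 protein in transiently transfected HepG2 cells after 24 h dosing. Reporter mRNA quantified via RT-PCR and capillary electrophoresis; DMSO served as negative control.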

In assay [8] the target is human Retinoic Acid Receptor beta (RARb), RARB (gene 5915) (UniProt P10826). Description: ATG_RARb_TRANS: Attagene TRANS-FACTORIAL HepG2 Assay for human Retinoic Acid Receptor beta (AID 2283004; active = hit-call score of the fitted dose curve at least 0.9, where 1 is the maximum). The procedure, abridged:
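HepG2 cells transiently transfected with multiplexed GAL4-UAS reporter units expressing chimeric NR–Gal4 fusions; 24 h compound exposure. Reporter mRNA quantified by RT-PCR, 6-FAM labelling, HpaI digestion and capillary electrophoresis; gain-of-signal fitted against DMSO baseline.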

The target in assay [9] is Peroxisome proliferator-activated receptor gamma (Homo sapiens) (UniProt P37231). Briefly: ATG_PPARg_TRANS: Attagene TRANS-FACTORIAL HepG2 Assay for human Peroxisome Proliferator-activated Receptor-gamma (PPARg) (AID 2283007; active = hit-call score of the fitted dose curve at least 0.9, where 1 is the maximum). In outline: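 Liver-derived HepG2 cells expressing an exogenous NR-Gal4 chimera alongside GAL4-UAS reporter genes; 24 h exposure. Fluorescence of reporter RT-PCR products, separated by capillary electrophoresis, gives mRNA induction relative to DMSO.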
Sequence of Peroxisome proliferator-activated receptor gamma (Homo sapiens) (P37231 whole entry, looked up, the tested form may be a part): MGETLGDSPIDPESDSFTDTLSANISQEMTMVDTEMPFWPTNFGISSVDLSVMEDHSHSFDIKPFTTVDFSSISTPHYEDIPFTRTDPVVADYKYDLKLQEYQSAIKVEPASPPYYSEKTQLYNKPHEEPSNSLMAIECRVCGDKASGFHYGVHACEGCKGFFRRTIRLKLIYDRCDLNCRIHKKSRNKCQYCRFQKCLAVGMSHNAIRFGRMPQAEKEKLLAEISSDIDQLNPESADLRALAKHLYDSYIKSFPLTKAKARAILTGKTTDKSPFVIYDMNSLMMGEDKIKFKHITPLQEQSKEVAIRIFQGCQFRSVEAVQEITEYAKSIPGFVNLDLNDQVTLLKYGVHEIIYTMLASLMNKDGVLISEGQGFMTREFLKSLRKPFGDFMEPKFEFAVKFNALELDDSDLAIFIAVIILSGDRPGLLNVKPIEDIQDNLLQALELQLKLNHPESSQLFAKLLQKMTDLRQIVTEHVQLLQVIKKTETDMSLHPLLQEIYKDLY

Assay [10] has as its target Nuclear receptor subfamily 1 group I member 2 (Homo sapiens) (UniProt O75469). Description: ATG_PXR_TRANS: Attagene TRANS-FACTORIAL HepG2 Assay for human Pregnane X Receptor (PXR) (AID 2283008; active = hit-call score of the fitted dose curve at least 0.9, where 1 is the maximum). In outline:
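Fluorescence intensity of FAM-labelled, HpaI-digested reporter amplicons, separated by capillary electrophoresis, quantifies induction. HepG2 cells with PXR-Gal4 trans-reporter system were exposed 24 h; DMSO defines baseline.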

Assay [11] deals with human Retinoic Acid Receptor gamma (RARg), RARG (gene 5916) (UniProt P13631). Description: ATG_RARg_TRANS: Attagene TRANS-FACTORIAL HepG2 Assay for human Retinoic Acid Receptor gamma (RARg) (AID 2283009; active = hit-call score of the fitted dose curve at least 0.9, where 1 is the maximum). In outline:
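HepG2 cells transiently transfected with multiplexed reporter units expressing chimeric RARg-GAL4 and GAL4-UAS-driven reporters; 24 h compound exposure. Reporter mRNA quantified by RT-PCR with fluorescent labelling and capillary electrophoresis; gain-of-signal fitted relative to DMSO baseline.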

In assay [12] the target is human RAR-related Orphan Receptor beta (RORb), RORB (gene 6096) (UniProt Q92753). Description: ATG_RORb_TRANS: Attagene TRANS-FACTORIAL HepG2 Assay for human RAR-related Orphan Receptor beta (RORb) (AID 2283010; active = hit-call score of the fitted dose curve at least 0.9, where 1 is the maximum). The procedure, abridged:
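HepG2 cells were transiently transfected with multiplexed GAL4-UAS reporter units expressing chimeric nuclear receptor–GAL4 proteins, then dosed for 24 h. Reporter mRNA was quantified by RT-PCR with fluorescent labelling and capillary electrophoresis; gain of signal was fitted relative to DMSO.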

Assay [13] addresses human Peroxisome Proliferator-activated Receptor delta (PPARd), PPARD (gene 5467) (UniProt Q03181). Description: ATG_PPARd_TRANS: Attagene TRANS-FACTORIAL HepG2 Assay for human Peroxisome Proliferator-activated Receptor delta (PPARd) (AID 2283002; active = hit-call score of the fitted dose curve at least 0.9, where 1 is the maximum). In outline: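 Fluorescence from capillary electrophoresis of labelled RT-PCR reporter fragments gives the signal; DMSO sets baseline. Cells: HepG2 transiently carrying GAL4-UAS reporter units plus chimeric nuclear receptor-Gal4 proteins, exposed to chemicals for 24 h.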

In assay [14] the target is Retinoic acid receptor alpha (Homo sapiens) (UniProt P10276). Briefly: ATG_RARa_TRANS: Attagene TRANS-FACTORIAL HepG2 Assay for human Retinoic Acid Receptor alpha (RARa) (AID 2283005; active = hit-call score of the fitted dose curve at least 0.9, where 1 is the maximum). In outline: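 HepG2 transiently transfected with multiplex GAL4-UAS reporter units including a human RARa–GAL4 chimera; 24 h compound exposure. Reporter mRNA quantified by RT-PCR, 6-FAM labeling and capillary electrophoresis; gain of signal versus DMSO.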
Sequence of Retinoic acid receptor alpha (Homo sapiens) (P10276 whole entry, looked up, the tested form may be a part): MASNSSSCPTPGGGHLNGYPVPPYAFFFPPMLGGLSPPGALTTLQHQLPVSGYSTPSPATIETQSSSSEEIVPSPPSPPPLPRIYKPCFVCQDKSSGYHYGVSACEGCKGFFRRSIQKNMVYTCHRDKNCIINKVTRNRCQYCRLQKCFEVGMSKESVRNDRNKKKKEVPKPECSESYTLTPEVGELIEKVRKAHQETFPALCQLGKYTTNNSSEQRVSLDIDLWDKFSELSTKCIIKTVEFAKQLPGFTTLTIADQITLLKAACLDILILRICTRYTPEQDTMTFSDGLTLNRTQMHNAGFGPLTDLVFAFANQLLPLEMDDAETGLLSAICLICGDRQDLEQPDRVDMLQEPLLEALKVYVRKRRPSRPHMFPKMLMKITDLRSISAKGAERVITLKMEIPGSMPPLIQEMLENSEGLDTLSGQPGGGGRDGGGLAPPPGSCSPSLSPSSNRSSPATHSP

Molecules are shown by their SMILES. Results filed as inconclusive are left out. Calls of active or inactive are those of the source. Rule for the calls, unless noted: active = hit-call score of the fitted dose curve at least 0.9, where 1 is the maximum; inactive = score below 0.9.

Sequence of human RAR-related Orphan Receptor beta (RORb), RORB (gene 6096) (Q92753 whole entry, looked up, the tested form may be a part): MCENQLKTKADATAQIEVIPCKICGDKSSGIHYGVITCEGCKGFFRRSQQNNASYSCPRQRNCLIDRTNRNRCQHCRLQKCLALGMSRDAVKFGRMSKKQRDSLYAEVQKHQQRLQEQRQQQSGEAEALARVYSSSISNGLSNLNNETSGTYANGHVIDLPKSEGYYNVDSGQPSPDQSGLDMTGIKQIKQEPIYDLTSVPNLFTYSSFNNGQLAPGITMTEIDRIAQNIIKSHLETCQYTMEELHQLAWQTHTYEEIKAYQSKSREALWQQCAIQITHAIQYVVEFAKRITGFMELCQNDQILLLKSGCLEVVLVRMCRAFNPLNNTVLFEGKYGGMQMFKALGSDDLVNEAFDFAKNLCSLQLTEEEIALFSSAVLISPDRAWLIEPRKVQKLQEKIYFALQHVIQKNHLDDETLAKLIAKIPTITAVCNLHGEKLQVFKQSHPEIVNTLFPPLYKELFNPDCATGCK
Sequence of human Peroxisome Proliferator-activated Receptor delta (PPARd), PPARD (gene 5467) (Q03181 whole entry, looked up, the tested form may be a part): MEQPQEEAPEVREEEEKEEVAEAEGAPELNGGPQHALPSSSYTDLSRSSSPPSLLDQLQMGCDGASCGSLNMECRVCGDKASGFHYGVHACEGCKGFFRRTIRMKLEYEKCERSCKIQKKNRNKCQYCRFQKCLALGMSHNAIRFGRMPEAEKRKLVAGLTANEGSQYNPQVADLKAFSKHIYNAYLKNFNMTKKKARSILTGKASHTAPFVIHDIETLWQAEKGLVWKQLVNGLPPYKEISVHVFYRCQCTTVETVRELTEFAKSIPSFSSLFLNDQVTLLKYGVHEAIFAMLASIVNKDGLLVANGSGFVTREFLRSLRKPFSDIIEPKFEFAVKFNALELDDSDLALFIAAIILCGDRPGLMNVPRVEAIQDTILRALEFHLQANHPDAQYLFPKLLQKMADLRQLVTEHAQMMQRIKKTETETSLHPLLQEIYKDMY
Sequence of Nuclear receptor subfamily 1 group I member 2 (Homo sapiens) (O75469 whole entry, looked up, the tested form may be a part): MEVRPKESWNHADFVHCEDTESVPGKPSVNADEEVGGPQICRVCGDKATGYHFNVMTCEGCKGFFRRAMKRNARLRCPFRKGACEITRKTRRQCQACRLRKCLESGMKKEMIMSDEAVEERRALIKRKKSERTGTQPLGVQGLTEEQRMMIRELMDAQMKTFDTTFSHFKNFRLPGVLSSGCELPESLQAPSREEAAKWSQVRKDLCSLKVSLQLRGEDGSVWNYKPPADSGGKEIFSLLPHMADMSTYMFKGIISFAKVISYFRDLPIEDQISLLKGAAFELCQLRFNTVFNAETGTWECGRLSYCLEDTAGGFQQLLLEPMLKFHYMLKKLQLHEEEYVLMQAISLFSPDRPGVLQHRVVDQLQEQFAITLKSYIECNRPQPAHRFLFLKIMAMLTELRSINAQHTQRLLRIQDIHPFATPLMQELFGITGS
Sequence of human Retinoic Acid Receptor beta (RARb), RARB (gene 5915) (P10826 whole entry, looked up, the tested form may be a part): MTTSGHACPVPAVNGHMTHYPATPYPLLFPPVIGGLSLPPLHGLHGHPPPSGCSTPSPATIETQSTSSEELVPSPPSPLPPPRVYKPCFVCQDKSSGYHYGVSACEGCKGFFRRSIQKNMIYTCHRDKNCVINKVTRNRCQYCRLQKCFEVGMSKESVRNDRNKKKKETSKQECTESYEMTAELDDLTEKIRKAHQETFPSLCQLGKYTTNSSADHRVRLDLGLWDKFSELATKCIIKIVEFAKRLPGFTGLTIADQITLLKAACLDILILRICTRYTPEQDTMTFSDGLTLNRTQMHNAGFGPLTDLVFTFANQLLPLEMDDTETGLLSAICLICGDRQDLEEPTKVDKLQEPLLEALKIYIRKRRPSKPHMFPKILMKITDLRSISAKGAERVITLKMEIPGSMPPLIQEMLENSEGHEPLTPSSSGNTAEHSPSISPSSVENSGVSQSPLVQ
Sequence of human Retinoic Acid Receptor gamma (RARg), RARG (gene 5916) (P13631 whole entry, looked up, the tested form may be a part): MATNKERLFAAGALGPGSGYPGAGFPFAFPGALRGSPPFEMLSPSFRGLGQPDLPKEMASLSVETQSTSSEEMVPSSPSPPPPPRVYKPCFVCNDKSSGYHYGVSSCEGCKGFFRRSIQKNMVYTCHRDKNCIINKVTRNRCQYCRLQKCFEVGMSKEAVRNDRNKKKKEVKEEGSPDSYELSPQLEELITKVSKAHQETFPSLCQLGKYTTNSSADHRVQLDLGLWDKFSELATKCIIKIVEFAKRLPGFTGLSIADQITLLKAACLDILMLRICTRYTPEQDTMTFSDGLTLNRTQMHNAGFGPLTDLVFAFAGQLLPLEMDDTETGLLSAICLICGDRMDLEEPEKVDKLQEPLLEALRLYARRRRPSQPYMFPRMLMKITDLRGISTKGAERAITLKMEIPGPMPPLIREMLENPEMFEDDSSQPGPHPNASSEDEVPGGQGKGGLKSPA
Sequence of Cellular tumor antigen p53 (Homo sapiens) (P04637 whole entry, looked up): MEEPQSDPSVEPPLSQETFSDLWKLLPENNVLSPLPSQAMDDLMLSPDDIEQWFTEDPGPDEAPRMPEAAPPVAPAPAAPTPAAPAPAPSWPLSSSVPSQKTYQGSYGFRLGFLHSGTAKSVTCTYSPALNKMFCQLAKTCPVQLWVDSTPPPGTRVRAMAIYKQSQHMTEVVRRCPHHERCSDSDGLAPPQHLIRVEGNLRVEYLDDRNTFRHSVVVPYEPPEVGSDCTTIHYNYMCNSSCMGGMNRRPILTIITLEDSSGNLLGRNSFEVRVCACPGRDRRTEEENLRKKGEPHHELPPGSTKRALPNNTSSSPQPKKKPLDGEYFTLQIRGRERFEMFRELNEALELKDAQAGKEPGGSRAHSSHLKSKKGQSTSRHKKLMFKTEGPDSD
Sequence of human Peroxisome Proliferator-activated Receptor alpha (PPARa), PPARA (gene 5465) (Q07869 whole entry, looked up, the tested form may be a part): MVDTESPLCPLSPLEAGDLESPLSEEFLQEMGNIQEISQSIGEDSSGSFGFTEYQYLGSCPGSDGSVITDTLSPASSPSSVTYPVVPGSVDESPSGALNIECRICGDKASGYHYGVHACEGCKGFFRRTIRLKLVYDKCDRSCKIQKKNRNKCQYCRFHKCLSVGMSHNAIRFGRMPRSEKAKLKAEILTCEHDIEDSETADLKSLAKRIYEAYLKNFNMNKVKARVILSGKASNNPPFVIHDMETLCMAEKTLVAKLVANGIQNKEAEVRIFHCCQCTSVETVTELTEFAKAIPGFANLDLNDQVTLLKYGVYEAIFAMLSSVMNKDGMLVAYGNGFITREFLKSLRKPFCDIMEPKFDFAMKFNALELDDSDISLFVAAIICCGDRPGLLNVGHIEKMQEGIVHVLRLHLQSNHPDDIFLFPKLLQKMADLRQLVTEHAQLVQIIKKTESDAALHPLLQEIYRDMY

Take `Cc1cc(S(=O)(=O)O)ccc1N=Nc1c(O)ccc2ccccc12`: the outcome in assay [1], in assay [2], in assay [3], in [4], in assay [5] and in assay [6] was inactive. Further, the molecule was called inactive in assay [7], in [8], in assay [9], in [10], in assay [11] and in [12].
As to `CC(C)CCCCCCCCCCCCCCC(=O)O`, the molecule was classed as inactive in assay [1], in assay [2], in [3], in assay [4], in assay [5] and in assay [6]. Moreover, the molecule was called inactive in [7], in assay [13] and in [12]. Moreover, the AC50 (in general, the concentration at which the activity in the assay is half-maximal) in assay [9] is 30.2 µM (active).
Regarding `CCCCCCCCc1ccc(S(=O)(=O)O)cc1`, the AC50 in assay [1] is 185 µM (active); in [3], 130 µM (active); in assay [4], 99.5 µM (active); in assay [9], 23.6 µM (active). The outcome in assay [2], in [5], in assay [6], in assay [7], in assay [8] and in assay [11] was inactive. In assay [12], the molecule was classed as inactive.
On to `CC(C)CC(C)CC(O)CC(C)C` (configuration not stated), for which the outcome in assay [1], in assay [2], in [3], in [5], in [6] and in assay [7] was inactive. Also, the result in assay [14], in assay [9], in assay [10] and in [11] was inactive. Besides, the AC50 in assay [4] is 100 µM (active).
`CCCCCCCCCCCCS(=O)(=O)Cl`: the result in [1], in assay [2], in [3], in [4], in assay [5] and in [6] was inactive. Moreover, the molecule was classed as inactive in assay [7], in [13], in [14] and in [11]. Further, the AC50 in [9] is 25 µM (active).
Regarding `COc1cc(CCC(C)=O)ccc1O`, the outcome in assay [1], in assay [2], in assay [3], in [4], in assay [5] and in assay [6] was inactive. Further, the molecule was called inactive in [7], in assay [14], in assay [9] and in assay [10].
For `COC(CC(C)CCCC(C)(C)O)OC` (configuration not stated), the result in assay [1], in assay [2], in assay [3], in assay [4], in assay [5] and in assay [6] was inactive. Moreover, the molecule was classed as inactive in assay [7], in [8] and in assay [14].
As to `C=Cc1ccncc1`, the AC50 in assay [1] was 21.8 µM (active); in assay [3], 61.5 µM (active); in assay [4], 25.1 µM (active); in assay [5], 26.8 µM (active); in assay [13] it was 25.6 µM (active); in assay [9], 77.4 µM (active). In addition, the molecule was called inactive in assay [2], in [6], in assay [7], in assay [14] and in assay [12].
Take `CCC1CCCCC1`: the result in assay [1], in [2], in [3], in assay [4], in assay [5] and in [6] was inactive. Besides, the outcome in [7], in assay [8], in assay [9], in [11] and in assay [12] was inactive.
As for `CCCCCCCCCCCCN1CCCCCC1=O`, the molecule was called inactive in [1], in [2], in [3], in assay [5], in [6] and in assay [7]. Also, the molecule was called inactive in assay [13], in [9] and in [11]. Besides, the AC50 in [4] was 10.9 µM (active); in assay [10], 1.93 µM (active).
As to `CCOC(=O)[C@@H](C)Oc1ccc(Oc2nc3ccc(Cl)cc3o2)cc1`, the molecule was classed as inactive in assay [1], in [2], in assay [3], in assay [5], in assay [6] and in [7]. In addition, the result in assay [13] and in assay [10] was inactive. Further, the half-maximal activity concentration (AC50) is 39.9 µM (active) in [4] and 39.2 µM (active) in assay [9].
